A short description of experiment [1]: qHTS assay for small molecule agonists of the p53 signaling pathway (AID 651631; calls by dose curve; note: nearly all actives have a fitted effect of over 15% in size; note: potency is the fitted concentration of half-maximal effect). Summed up:
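Quantitative high-throughput format: 4,000 p53RE-bla HCT-116 cells/well, 5 h pre-incubation, 16 h compound exposure at 37 °C, 2 h room-temperature substrate step, fluorescence intensity measured.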
Background: qHTS replaces the single test concentration by a dilution series.

Experiment [2] can be described thus: qHTS assay for small molecules that induce genotoxicity in human embryonic kidney cells expressing luciferase-tagged ATAD5 (AID 651632). Note: nearly all actives have a fitted effect of over 15% in size. Note: potency is the fitted concentration of half-maximal effect. In a few lines:
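Reporter cells (HEK293T) express luciferase-tagged ATAD5, a protein that accumulates after DNA damage. Treat 16 hr at 37C/5% CO2, add Amplite, wait 30 min at RT, and read luminescence.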

Experiment [3] can be described thus: qHTS assay for small molecule agonists of the p53 signaling pathway - cell viability (AID 651633; calls by dose curve; note: nearly all actives have a fitted effect of over 30% in size; note: potency is the fitted concentration of half-maximal effect). Summed up: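 Viability counter-read: CellTiter-Glo luminescence (30 min, room temperature) in the same p53RE-bla plates. These plates had been exposed to compounds for 16 h at 37 C.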
Experiment [4] is described as follows: qHTS assay for small molecules that induce genotoxicity in human embryonic kidney cells expressing luciferase-tagged ATAD5 - cell viability (AID 651634; calls by dose curve; note: nearly all actives have a fitted effect of over 25% in size; note: potency is the fitted concentration of half-maximal effect). Summed up: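 Seeding of 2,000 HEK293T ATAD5-luciferase cells per well preceded pin-tool compound transfer. Plates sat 15.5 hr at 37C under 5% CO2, then fluorescence was read after 30 min with CellTiter-Fluor.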

The nature of experiment [5]: qHTS assay for small molecule disruptors of the mitochondrial membrane potential - cell viability (AID 720634; calls by dose curve; note: nearly all actives have a fitted effect of over 20% in size; note: potency is the fitted concentration of half-maximal effect). Summed up:
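Measuring cytotoxicity alongside mitochondrial potential, the screen quantified ATP by luminescence in HepG2 cells after 1 hr compound incubation and a 30 min room-temperature CellTiter-Glo step.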

Experiment [6] in a line: qHTS assay for small molecule disruptors of the mitochondrial membrane potential (AID 720635). Note: potency is the fitted concentration of half-maximal effect. Summed up: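 Mitochondrial membrane potential tracked with Mito-MPS dye, red aggregates (ex 540/em 590 nm) against green monomers (ex 490/em 535 nm). Compound treatment 1 hr at 37C, dye 30 min in HepG2.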
The nature of experiment [7]: qHTS assay to test for compound auto fluorescence at 590 nm (red) in HepG2 cells (AID 720674). In a few lines:
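We screened compounds on adherent HepG2 cells, incubating them for an hour at 37 C in 5% CO2 before reading emission at 590 nm under 540 nm excitation; values reflect equivalence to Rose Bengal sodium fluorescence.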

The nature of experiment [8]: qHTS assay to test for compound auto fluorescence at 535 nm (green) in HepG2 cells (AID 720675).
Experiment [9] is described as follows: qHTS assay to test for compound auto fluorescence at 460 nm (blue) in HEK293 cells (AID 720678). Summed up:
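HEK293 cells (2,000 per well, medium with 10% dialyzed FBS) attached for 4-5 hr at 37C, then received compound and stood overnight at 37C, 5% CO2. Blue fluorescence was read at Ex/Em 405/460 nm and expressed relative to triamterene.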

Experiment [10] is described as follows: qHTS assay to test for compound auto fluorescence at 590 nm (red) in HEK293 cells (AID 720679). Summed up: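 HEK293 cells (2,000/well, medium with 10% dialyzed FBS) attached for 4-5 hr at 37C, received 23 nL compound and were incubated overnight at 37C, 5% CO2. Red fluorescence was then read at 540/590nm Ex/Em, referenced to Rose Bengal sodium.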

“And” between values parts separate entries of the source, which are not always exact repeats. Equal entries are not always repeated. Records with an inconclusive call do not appear. The source made the active and inactive calls. Unless noted, calls come from the whole dose curve; as a rule, active = well fitted curve in the direction sought with a large enough effect in the repeat runs; inconclusive = weak or mixed curves; inactive = no such curve, though single readings can be large; an effect the other way counts as inactive or inconclusive.

Turning to `c1ccc2ccccc2c1`, the Potency result in experiment [1], in experiment [2], in experiment [3], in experiment [4], in [5] and in [6] was “inactive” in each case. In experiment [9], the Potency result is “inactive”. The compound was called inactive in experiment [7], in experiment [8] and in experiment [10].

Consider `NCCc1ccc(O)c(O)c1`, for which the Potency result in experiment [1], in experiment [2], in experiment [3], in experiment [5], in [6] and in [9] was “inactive” each time. Besides, the compound was classed as inactive in experiment [7], in experiment [8] and in [10].

Consider `CCCCC/C=C\C/C=C\CCCCCCCC(=O)OC`, for which the Potency result in experiment [1], in [2], in experiment [3], in experiment [5] and in [9] was “inactive” each time. For the same compound, the compound was classed as inactive in experiment [7], in experiment [8] and in experiment [10].

For the compound `COC(=O)Nc1nc2ccc(Sc3ccccc3)cc2[nH]1`, the Potency in [1] is 114 nM (active) and 68.6 nM (active); in experiment [2] it was 4.03 µM (active) and 12.2 µM (active); in [6] it was 4.33 µM (active). The Potency result in experiment [3], in [4], in experiment [5] and in [9] was “inactive” each time. For the same compound, the outcome in experiment [7] and in [8] was inactive.

As for `CC1(C)O[C@@H]2C[C@H]3[C@@H]4C[C@H](F)C5=CC(=O)CC[C@]5(C)[C@H]4[C@@H](O)C[C@]3(C)[C@]2(C(=O)CO)O1`, the Potency entry in experiment [1], in experiment [2], in [3], in experiment [5], in experiment [6] and in [9] was “inactive” throughout. Also, the call in experiment [7] and in experiment [8] was inactive.

`S=c1nc[nH]c2nc[nH]c12`: the Potency in experiment [1] is 8.41 µM (active) and 5.31 µM (active); in experiment [3] it was 1.88 µM (active) and 1.19 µM (active). The Potency result in experiment [2], in experiment [5], in experiment [6] and in experiment [9] was “inactive” throughout. In addition, the outcome in experiment [7] and in [8] was inactive.

With `O=[N+]([O-])c1cccc(Cl)c1`, the Potency result in experiment [1], in experiment [2], in [3], in experiment [5], in experiment [6] and in experiment [9] was “inactive” each time. Further, the call in [7], in [8] and in experiment [10] was inactive.

Take `CC(=O)Nc1ccc(C(=O)O)cc1`: the Potency result in experiment [1], in [2], in experiment [3], in [4], in experiment [5] and in [6] was “inactive” each time. Besides, the Potency entry in experiment [9] is “inactive”. For the same compound, the call in experiment [7], in experiment [8] and in [10] was inactive.

With `OCCOCCOCCOCCO`, the Potency entry in experiment [1], in [2], in experiment [3], in experiment [4], in experiment [5] and in [6] was “inactive” throughout. Further, the Potency entry in experiment [9] was “inactive”. The compound was classed as inactive in [7], in experiment [8] and in [10].

Consider `CC#C[C@]1(O)CC[C@H]2[C@@H]3CCC4=CC(=O)CCC4=C3[C@@H](c3ccc(N(C)C)cc3)C[C@@]21C`, for which the Potency was 21.1 µM (active) and 61.1 µM (active) in experiment [1]; 9.44 µM (active) in [3]; 10.6 µM (active) in experiment [6]. In addition, the Potency result in [2], in [5] and in experiment [9] was “inactive” throughout. Further, the outcome in experiment [7] and in experiment [8] was inactive.

With `CCc1ccc(O)cc1`, the Potency result in [1], in experiment [2], in experiment [3], in experiment [4], in experiment [5] and in experiment [9] was “inactive” in each case. The Potency in experiment [6] was 54.7 µM (active). Further, the result in [7], in [8] and in [10] was inactive.

In the case of `CC(C)(CO)COC(=O)C(C)(C)CO`, the Potency entry in [1], in experiment [2], in experiment [3], in experiment [4], in [5] and in experiment [6] was “inactive” each time. Besides, the Potency entry in [9] is “inactive”. The compound was classed as inactive in experiment [7], in experiment [8] and in experiment [10].

For the compound `Nc1cc(-c2ccncc2)c[nH]c1=O`, the Potency entry in [1], in experiment [2], in experiment [3], in experiment [4], in [5] and in experiment [6] was “inactive” throughout. Further, the Potency result in experiment [9] was “inactive”. Moreover, the compound was called inactive in [7], in experiment [8] and in [10].

Consider `NC(=O)/N=N/C(N)=O`, for which the Potency result in experiment [1], in [2], in experiment [3], in experiment [4], in experiment [5] and in experiment [9] was “inactive” in each case. Further, the outcome in [7], in experiment [8] and in experiment [10] was inactive.

For the compound `ClC1=C(Cl)C(Cl)(Cl)C(Cl)=C1Cl`, the Potency entry in experiment [2], in [5] and in experiment [9] was “inactive” throughout. In addition, the Potency in experiment [3] was 13.8 µM (active); in experiment [4], 6.9 µM (active) and 15.4 µM (active); in experiment [6], 61.1 µM (active). Also, the call in [7], in [8] and in experiment [10] was inactive.

Consider `CCCCCCOC(C)=O`, for which the Potency result in [2], in experiment [3], in [4], in experiment [5], in experiment [6] and in experiment [9] was “inactive” throughout. For the same compound, the compound was classed as inactive in experiment [7], in experiment [8] and in experiment [10].

For `NC(=O)NNc1ccccc1`, the Potency result in [1], in [3], in [5], in experiment [6] and in experiment [9] was “inactive” each time. Besides, the compound was called inactive in [7] and in experiment [8].

As to `CCCCOCCO`, the Potency result in experiment [2], in experiment [3], in [4], in [5], in experiment [6] and in [9] was “inactive” each time. For the same compound, the compound was called inactive in experiment [7], in experiment [8] and in experiment [10].

Consider `O=C(O)c1ccc([N+](=O)[O-])cc1`, for which the Potency entry in [1], in [3], in experiment [5], in [6] and in experiment [9] was “inactive” in each case. The outcome in experiment [7] and in experiment [8] was inactive.

For `NCc1cccc(CN)c1`, the Potency entry in [2], in experiment [3], in experiment [4], in [5], in experiment [6] and in [9] was “inactive” throughout. Moreover, the call in experiment [7] and in [8] was inactive.

On to `CCCCOCCOCCOC(=O)CCCCC(=O)OCCOCCOCCCC`, for which the Potency entry in experiment [2], in experiment [3], in experiment [4], in experiment [5], in [6] and in [9] was “inactive” throughout. The compound was classed as inactive in [7], in experiment [8] and in experiment [10].

For the compound `Oc1ccc2ccccc2c1N=Nc1ccccc1`, the Potency entry in experiment [2], in [3] and in [9] was “inactive” in each case. Also, the Potency in [4] is 30.6 µM (active) and 48.6 µM (active); in [5], 27.3 µM (active); in [6] it was 3.06 µM (active) and 6.11 µM (active). The call in experiment [7], in [8] and in experiment [10] was inactive.

Consider `CC1=C(CC(=O)O)c2cc(F)ccc2/C1=C\c1ccc(S(C)=O)cc1` (centres undefined), for which the Potency result in experiment [2], in experiment [3], in experiment [4], in experiment [5] and in experiment [9] was “inactive” each time. In addition, the compound was called inactive in experiment [7] and in experiment [8].

In the case of `CCOC(=O)[C@H](CCc1ccccc1)N[C@@H](C)C(=O)N1Cc2ccccc2C[C@H]1C(=O)O`, the Potency result in [2], in experiment [3], in [4], in experiment [5], in experiment [6] and in experiment [9] was “inactive” throughout. Further, the outcome in experiment [7] and in [8] was inactive.

For `CN(C)c1ccc(C(=N)c2ccc(N(C)C)cc2)cc1`, the Potency entry in experiment [2], in [3], in [5] and in experiment [9] was “inactive” in each case. Moreover, the Potency was 48 µM (active) and 46.7 µM (active) in experiment [4]; 27 µM (active) and 46.7 µM (active) in experiment [6]. The compound was called inactive in experiment [7], in experiment [8] and in experiment [10].

The record behind these values is PubChem BioAssay (Tox21).
